The full list was thinned out, with hits kept by preference.
TbREL1 inh = TbREL1 RNA ligase inhibitors, primary screen, biochemical, FRET fluorescence | RNA-editing ligase 1, mitochondrial (Trypanosoma brucei brucei), P86926 | inhibition, % at 9.66 µM | TbREL1 RNA ligation | 89,000 tested, 0.49% active;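 active means inhibition above the mean inhibition across all screened compounds plus 3 SD, cut at about 11% in these data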;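 further: 0% = plate median of test wells and 100% = NSC42067 control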
Target sequence (P86926 whole entry, looked up): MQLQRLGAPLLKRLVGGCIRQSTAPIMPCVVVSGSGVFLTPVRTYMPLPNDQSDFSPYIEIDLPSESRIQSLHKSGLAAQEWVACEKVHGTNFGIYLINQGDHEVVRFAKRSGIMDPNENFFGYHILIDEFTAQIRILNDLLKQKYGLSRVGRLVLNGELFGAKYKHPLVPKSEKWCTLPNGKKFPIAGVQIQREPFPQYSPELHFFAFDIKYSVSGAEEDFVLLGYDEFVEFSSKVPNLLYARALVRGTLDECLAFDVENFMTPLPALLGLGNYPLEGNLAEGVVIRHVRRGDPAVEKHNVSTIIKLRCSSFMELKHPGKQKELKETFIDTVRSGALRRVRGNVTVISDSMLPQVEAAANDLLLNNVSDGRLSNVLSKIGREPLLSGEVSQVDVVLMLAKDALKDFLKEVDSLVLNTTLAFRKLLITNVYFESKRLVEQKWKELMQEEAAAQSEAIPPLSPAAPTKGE
TbREL1 confirm = TbREL1 RNA ligase inhibitors, confirmation, biochemical, FRET fluorescence, triplicate | 390 tested, 37% active | TbREL1 RNA ligation | shares compounds with TbREL1 inh | inhibition, % at 9.66 µM;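 active means mean inhibition across replicates above a set limit taken from the earlier primary screen, cut at about 11% in these data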;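 further: 0% = REL1 with substrate and DMSO and 100% = REL1 plus control inhibitor NSC42067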
Active calls of the source: *.

SMILES	TbREL1 inh	others
COc1ccc2c(c1)[C@H]1[C@H](CO2)[C@H](c2ccccc2)[C@]2(C)C(=O)Nc3cc(OC)c(OC)cc3C(=O)N12	-2
CCCCNC(=O)c1nc(C2CCN(S(=O)(=O)c3cccc(C(F)(F)F)c3)CC2)oc1-c1ccccc1	4
Cc1ccccc1OCCn1c(=S)[nH]c2c(N)ncnc21	-1
CCOC(=O)C(O)(C1C(=O)CC(C)(C)CC1=O)C(F)(F)F (configuration not stated)	-4
CCOC(=O)c1oc2cccc(O)c2c1C	1
CN(C)CCCN(C(=O)c1ccc2c(c1)CCCC2)c1nc2cc3c(cc2s1)OCO3	7
CC(C)Cc1c(O)nc(SCC(=O)N2CCCCCC2)[nH]c1=O	-2
CCCN1CCN(CCCNC(=O)c2cc3c(=O)[nH]c4ccc(C)cc4c3s2)CC1	3
CC(C)C(O)(CC#CCN1CCCC1)c1ccccc1 (configuration not stated)	1
CCCn1c(CCC(=O)O)ccc1-c1ccccc1	-8
COc1ccc(N)cc1C#N	-2
COC(=O)COn1c(SCC(=O)OC)nc2ccccc2c1=O	3
Cc1cnc(NC(=O)c2ccco2)s1	6
Cc1ccc(-n2nnnc2SCC(=O)c2c(N)n(C3CC3)c(=O)[nH]c2=O)cc1	1
CCOc1ccc(/C=C(/NC(=O)c2ccccc2Cl)C(=O)O)cc1	-2
N#CCSc1nccc(/C=C/c2ccccc2)n1	12*	TbREL1 confirm=2
Cn1c(N=Nc2ccc(N3CCOCC3)cc2)[n+](C)c2ccccc21	23*	TbREL1 confirm=27*
Cc1onc(-c2ccccc2)c1C(=O)N(Cc1ccco1)Cc1cccs1	-2
CCCc1nc2ccc(Br)cn2c1Cc1ccccc1OC	0
O=C1CC(=O)N(Cc2cccs2)C(=O)N1	4
COc1ccccc1/C=C/C(=O)NNC(=O)c1cccs1	11*	TbREL1 confirm=4
Nc1ccc(-c2nc3ccc(-c4nc5ccccc5o4)cc3[nH]2)cc1	3
O=C(COC(=O)c1nc(Cl)c(Cl)c(Cl)c1Cl)NCc1ccccc1	0
COC(=O)CCc1c[nH]c2ccc([N+](=O)[O-])cc12	4
Cn1c(SCC(=O)c2ccc(-c3ccccc3)cc2)nnc1-c1ccco1	3
SMILES	TbREL1 inh	others
COC(=O)C1=C(C)N(Cc2ccccc2C(F)(F)F)C(=NCc2ccc(C(F)(F)F)cc2)NC1c1cccc(F)c1 (configuration not stated)	14*	TbREL1 confirm=22*
COc1cc(C(C#N)N2CCOCC2)ccc1O (configuration not stated)	-1
COc1cc([N+](=O)[O-])cc(/C=N/NC(=O)Cn2nc(C)cc2C)c1O	17*	TbREL1 confirm=4
C=CCn1c(CCNC(=O)c2ccccc2F)nnc1SCC(=O)Nc1ccccc1F	1
COc1ccc(-c2nn3cnnc3s2)cc1OC	11*	TbREL1 confirm=4
COC(=O)c1cnn2c(C)c(Cc3cccc(F)c3)c(C)nc12	16*	TbREL1 confirm=2
COc1ccc(-c2cn3nc(C)c(C)nc3n2)cc1OC	2
O=C(NCC1CCCO1)C1C2C=CC3(CN(Cc4cccs4)C(=O)C13)O2 (configuration not stated)	20*	TbREL1 confirm=1
CCCCCCSc1ccc(-c2nc3ccc(Cl)cn3c2NCCCC)cc1OC	-1
O=C(Nc1ccc(C(=O)NN2C(=O)c3ccccc3C2=O)cc1)c1ccccc1	0
COc1cccc(NC(=O)CSCC(=O)Nc2ccccc2)c1	-1
COC(=O)C1=C(C)N(Cc2ccc(C(F)(F)F)cc2)C(=NCc2ccccc2C(F)(F)F)NC1c1ccccc1 (configuration not stated)	13*	TbREL1 confirm=14*
COc1ccc(-c2cnnc(N/N=C/c3ccc(OC)c(OC)c3)n2)cc1	11*	TbREL1 confirm=-2
COc1ccc2[nH]cc(CCNC(=O)CCC3CCCCC3)c2c1	-8
CCOC(=O)Cn1c(=NC(=O)c2cccs2)sc2cc(C(=O)OC)ccc21	10
COc1ccc(/C=N/NC(=O)Cn2nc([N+](=O)[O-])cc2C)c(OC)c1OC	-4
CCC(=O)c1ccc(OC(=O)c2cnccn2)cc1	17*	TbREL1 confirm=3
CSc1nnc(SCC(=O)N(C)c2c(N)n(Cc3ccccc3)c(=O)[nH]c2=O)s1	7
CCC[C@H]1[C@@H](OC(=O)NCc2ccc(C)cc2)CC[C@@]23CCCN2C(=O)CCC[C@@H]13	-3
CCC(C)NC(=O)C1CCN(S(=O)(=O)c2ccc3[nH]c(=O)oc3c2)CC1 (configuration not stated)	12*	TbREL1 confirm=25*
O=C(Nc1ccc(F)c(Cl)c1)c1ccccc1	0
Nc1ccc(Oc2ccc3c(c2)OCO3)cc1	-3
Cc1cc(=O)[nH]c(SCC(=O)Nc2cccc(Cl)c2F)n1	8
Cc1cc(C)n(CCC(=O)N/N=C/c2ccccc2O)n1	1
COC(=O)C1=C(C)N(Cc2ccccc2)C(=NCc2ccc3c(c2)OCO3)N[C@H]1c1ccccc1	9
SMILES	TbREL1 inh	others
COc1cc(/C=N/NC(=O)c2cccs2)ccc1OCc1ccccc1	0
O=C(O)c1ccc(CN2C(=O)CSC2=S)cc1	7
CCc1ccc(NC(=O)CCNC(=O)Cn2cnc3ccccc3c2=O)cc1	5
COc1cccc(OCCNCc2ccccc2)c1	1
COc1ccc2[nH]c3c(c2c1)CCN[C@]31C(=O)Nc2ccccc21	6
CC1=C(C(=O)N(C)C)CC(CC(=O)NCCCN(C)C)C(=O)N1Cc1ccc(F)cc1 (configuration not stated)	4
CS(=O)(=O)Nc1ccc(C(=O)Nc2ccccc2C(=O)NCc2ccco2)cc1	4
COc1ccccc1CCC(=O)OCC(=O)NC1CC1	34*	TbREL1 confirm=5
Oc1ccc(CNc2cccc(F)c2)c2cccnc12	11
CC12COC3(C(=O)Nc4ccc([N+](=O)[O-])cc4)CC1CCC32C (configuration not stated)	4
CS(=O)(=O)N1CCC(C(=O)Nc2ccccc2Cl)CC1	0
CC(C)(CC(=O)N1CCN(c2ccc(Cl)cc2)CC1)CC1=NS(=O)(=O)c2ccccc2N1	2
